Screening results (PubChem BioAssay)
This is a sample that favours compounds with a hit; in the whole collection about 11% have one here.
Pf growth 96h – inhibits malaria parasite growth, 96 h; P. falciparum luciferase reporter growth, 96 h; Potency, µM (top dose mostly 28.7 µM), for the others: at the top dose activity change, negative = inhibition, hits mostly inhibitors; 320,000 tested, 6.9% active; further: potency means the concentration at half of the fitted maximal effect; on the % scale 0 is the no-effect control and ±100 the full control effect
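Two parasite generations (96 h, 37 C, 5% CO2) of compound exposure in infected erythrocytes (0.05% parasitemia, 2% hematocrit). Luciferase-reporter P. falciparum; decreased luminescence indicates inhibited growth, aimed at apicoplast-acting delayed death.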
Sm TGR inh – S. mansoni TGR enzyme inhibition; AID 485364; 360,000 tested, 3% active; Potency, µM (doses to about 114 µM), for the others: at the highest dose activity change, negative = inhibition, most hits filed as inhibitors; purified TGR, DTNB reduction, TNB absorbance 405 nm; further: potency means the concentration at half of the fitted maximal effect; on the % scale 0 is the no-effect control and ±100 the full control effect; nearly all actives have a fitted effect of over 60% in size
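First, TGR (20 nM dispensed) and NADPH were mixed with compound. Second, a 15 min room-temperature incubation followed. Third, further NADPH and then DTNB were added to start the reaction. Finally, TNB absorbance was monitored kinetically.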
Pf growth 48h – inhibits P. falciparum growth in the first generation, 48 h; P. falciparum luciferase growth in erythrocytes, 48 h; Potency, µM (top dose mostly 28.7 µM), for inactives: at the top dose activity change, negative = inhibition, hits mostly inhibitors; 310,000 tested, 5.9% active; AID 504832; further: potency means the concentration at half of the fitted maximal effect; on the % scale 0 is the no-effect control and ±100 the full control effect
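Growth was read as firefly luciferase luminescence after a 48 h, 37 C, 5% CO2 exposure of compounds to reporter-bearing P. falciparum cultures (0.1% parasitemia, 2% hematocrit final) in Albumax-supplemented RPMI 1640.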
AMA1 RON2 block – inhibitors of Plasmodium falciparum AMA1-RON2 interaction. AlphaScreen AMA1-biotinylated RON2 peptide binding. Potency, µM (doses to about 58.2 µM), without a hit: at the highest dose activity change, negative = inhibition, actives largely listed as inhibitors. 360,000 tested, 0.2% active. AID 720542;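 further: potency means the concentration at half of the fitted maximal effect; 0% = vehicle wells and -100% = peptide control; nearly all actives have a fitted effect of over 45% in size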
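AMA1 (3D7) with his tag at 25 nM final met compounds first, then biotinylated RON2 peptide at 25 nM; detection used donor plus acceptor beads, 10 µg/mL apiece, read by AlphaScreen after 30 min at room temperature.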
NS1 inh – influenza NS1 inhibition. 270,000 tested, 0.4% active. AID 2326. Potency, µM (top dose mostly 46.1 µM), inactives show top-dose activity, positive = more growth; calls by dose curve; further: potency means the concentration at half of the fitted maximal effect; actives are rising curves; nearly all actives have a fitted effect of over 50% in size
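Compounds were scored for reversing the slow growth caused by influenza A NS1 in S. cerevisiae, measured by optical density at 600 nm. Assay medium contained 2% galactose at pH 6.0; NS1-free yeast of the same strain were the positive control.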
NS1 inh valid – validation of influenza NS1 protein function inhibitors | shares compounds with NS1 inh | influenza NS1 function cell assay, 15-point titration | activity change, negative = inhibition, % at 32.9 µM | 1,400 tested, under 10 active; calls by dose curve; further: 0% is about no effect
Active calls of the source: *; u = inconclusive; x = not tested or not shown; [ ] = another dose, or the depositor's remark. Unless noted, the call rests on the fitted dose curve; in most records, active means well fitted curve in the direction sought with a large enough effect; inconclusive means small, poorly fitted or top-dose-only effect, or another doubt; inactive means no such curve, though single readings can be large; an effect the other way counts as inactive or inconclusive.

SMILES | Pf growth 96h | Sm TGR inh | Pf growth 48h | AMA1 RON2 block | NS1 inh | NS1 inh valid
O=C1/C(=C/c2cccnc2)Oc2cc(OS(=O)(=O)c3ccc(Cl)cc3)ccc21 | -28% | 4% | x | 1% | 3.5µM* | 31
Cc1cccc(-c2nc(N3CCN(c4ccc(F)cc4)CC3)c3ccccc3n2)c1 | x | 4% | x | x | x | x
CC1(C)CC(=O)C=C(NNC(=O)C2CCCCC2)C1 | -11% | 0% | -4% | -7% | 7% | x
COc1ccc(OC)c(-c2cc(C(=O)N3CCN(c4ncccn4)CC3)c3ccccc3n2)c1 | u | -13% | u | 0% | -9% | x
CC(=O)Nc1ccc(NC(=O)CC(C)n2ccnc2)cc1 (stereo not given) | 0% | -3% | 29% | 1% | -3% | x
CCN(CC)c1ccc(NC(=O)CSc2nnc3nc(C)cc(C)n23)cc1 | u | -13% | u | -12% | u | -22
COc1ccccc1CNC(=O)c1cc2cccc3c2n1CC(C)S3 (stereo not given) | x | -1% | x | x | x | x
CN(C)c1cccc(C(=O)Nc2nc3ccccc3[nH]2)c1 | -62% | -5% | -62% | u | -14% | x
Cc1ccc(NS(=O)(=O)c2cccc(C(=O)NCCc3c[nH]c4ccccc34)c2)c(C)c1 | u | 3% | u | -9% | 11µM* | 32
NC(Cc1cc(O)c(O)cc1O)C(=O)O (stereo not given) | 15% | 16µM* | 0% | x | 8.9µM* | -14
CN(C)CCN=Cc1c(O)n(-c2cccc3ccccc23)c(=O)[nH]c1=O | 10µM* | -2% | -3% | 51% | u | 7
CCOC(=O)CN1CC23C=CC(O2)C(C(=O)Nc2ccc(OC)cc2OC)C3C1=O (stereo not given) | u | -5% | 17% | 2% | 3.2µM* | -2
O=C(c1ccc(Cl)c(Cl)c1)N1CCC(=O)N(C(COCc2cccc(Cl)c2)Cc2ccccc2)CC1 (stereo not given) | -103% | -4% | -69% | 0% | 22µM* | 1
Cc1oc2c(c1C(=O)O)C(=O)c1ccccc1C2=O | u | -32% | u | 0% | 3% | x
Cc1nn(CC(=O)NC(C)C(C)C)c(C)c1S(=O)(=O)N1CCCCC1 (stereo not given) | 0% | -9% | -19% | -16% | x | x
CCc1cccc(C)c1NC(=O)c1cc2ccccc2o1 | x | -7% | x | x | x | x
CCOC(=O)c1cnn2c(N)c(C#N)nnc12 | u | -4% | 15% | 20% | 5µM* | -15
Cc1cc(C(=O)NC2CCCc3c2cnn3-c2ccc(C)c(C)c2)no1 (stereo not given) | -8% | 6% | -19% | -5% | -46% | x
Cc1ccc(-c2nc(CCNC(=O)C(=O)Nc3ccc(C)c(Cl)c3)cs2)cc1 | x | 5% | x | x | x | x
N#Cc1c(NC(=O)c2ccc(-c3ccccc3[N+](=O)[O-])o2)sc2c1CCCC2 | 0% | -23% | 43% | -4% | u | -17
O=C(Nc1nc2n(n1)C(c1ccccc1)C=C(c1ccccc1)N2)c1ccc(Cl)c([N+](=O)[O-])c1 (stereo not given) | x | 1% | x | x | x | x
CC(=O)Nc1cccc(NC(=O)CSc2nc(=O)n(CCCN3CCOCC3)c3c2CCC3)c1 | 10% | -9% | -7% | -3% | x | x
O=C(c1cccc(Cl)c1)N1CCC(=O)N([C@H](COCc2ccccc2)Cc2ccccc2)CC1 | x | x | x | 1% | x | x
CN(C)c1ccc(CNC(=O)C2(C)Cc3c(-c4cccc(C(N)=O)c4)ccnc3O2)cc1 (stereo not given) | x | x | x | -17% | x | x
CC(C)Cn1c(=O)c(C(=O)NCc2ccc3c(c2)OCO3)c(O)c2ccccc21 | u | -3% | u | 120% | 4% | x
SMILES | Pf growth 96h | Sm TGR inh | Pf growth 48h | AMA1 RON2 block | NS1 inh | NS1 inh valid
C[n+]1cccc(/C=N/Nc2nc(Cl)c(C#N)c(Cl)c2Cl)c1 | -22% | u | u | 12% | -34% | x
O=C(O)C[C@@H](C(=O)O)c1ccccc1[N+](=O)[O-] | x | x | x | x | -1% | x
O=C(O)c1ccccc1C(=O)NC1CCCCNC1=O (stereo not given) | 0% | 14% | u | 4% | 3% | x
Cc1ccc(C)c(S(=O)(=O)N2CCN(C(=O)CCCc3c[nH]c4ccccc34)CC2)c1 | u | 3% | 15µM* | -21% | x | x
Clc1ccc(C(c2nnnn2C2CCCCC2)N(Cc2cccnc2)Cc2ccco2)cc1 (stereo not given) | u | -14% | u | -2% | -52% | x
Cc1cc(C(=O)c2ccccc2)cc(C)c1O | x | x | x | 17% | x | x
C=C(C)Cn1c(=O)c2c(nc3n2CCN3c2ccc(CC)cc2)n(C)c1=O | x | 10% | x | x | x | x
Cc1ccc(-c2nc(SCC(=O)Nc3cc(S(=O)(=O)N4CCCCC4)ccc3Cl)n[nH]2)cc1 | u | 5% | 11% | -11% | u | x
Cc1cc2nnc(SCC(=O)Nc3cc(S(=O)(=O)N4CCOCC4)ccc3Cl)n2c2ccccc12 | 7.4µM* | -9% | 5.2µM* | 9%[2.32 µM] | 10µM* | 19
CSc1ccc(C(c2c(C)[nH][nH]c2=O)c2c(C)[nH][nH]c2=O)cc1 | u | -13% | -22% | 12% | 3.2µM* | u
Cc1ccc2ncnc(Oc3ncccc3NC(=O)C(C)(C)C)c2c1 | 15% | -1% | u | -13% | 3% | x
N#Cc1ccc(S(=O)(=O)N2CCc3[nH]c4ccc(F)cc4c3C2)cc1 | 23% | 20% | -13% | -13% | -2% | x
Cc1ccccc1N1C(=O)NC(=O)/C(=C\c2ccc3c(c2)CCCN3Cc2ccccc2)C1=O | 2% | u | 2% | -15% | u | -31
Cc1[nH]n(-c2ncc(-c3ccccc3)s2)c(=O)c1C(c1ccc(Br)cc1)C(C#N)C#N (stereo not given) | 4% | u | 7% | 26% | 4.5µM* | -21
Cc1ccc(CSc2nnc(-c3ccccc3N)c(=O)[nH]2)cc1 | -14% | 3% | x | 14% | 11µM* | -35
N#CCC(=O)Nc1sc2c(c1C(N)=O)CCCC2 | 2% | -24% | -9% | 105% | 8.9µM* | 18
CCCN1C(=O)/C(=C/c2c(NCCCOC(C)C)nc3c(C)cccn3c2=O)SC1=S | 37% | 12% | u | 1% | 0% | x
O=C(c1cc2ccccc2oc1=O)N(Cc1ccco1)C1CCS(=O)(=O)C1 (stereo not given) | 9% | 16µM* | 7% | 20% | 8.9µM* | -16
OCc1ccnc2c(O)cccc12 | u | 14µM* | 2.3µM* | 11µM* | 8.9µM* | -36
O=S(=O)(N1CCCCC1)N1CCN(c2cc(Cl)ccc2Cl)CC1 | u | 3% | u | -4% | -31% | x
